Test results published in PubChem BioAssay AID1159580 (chemical genetic matrix, 2015).
Where “and” joins values, the source holds several entries; their conditions need not be identical. Identical values can stand only once. Out of some 5,500 compounds screened, about 2,000 (36%) were called active. Inconclusive results (about 18%) are left out. No stated cut-off is given here; in the data, active means normalized growth mostly below about 0.91 (no sharp cut-off); inconclusive means no clear call, values can overlap the other calls; inactive means mostly above about 0.92. The list shows a part of the results.

Assay: chemical genetic growth profiling, strain panel (AID 1159580);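 further: tested at 20 µM; growth read once vehicle control cultures reached saturation at 30 °C; 1 = growth at the plate median or of vehicle wells; lower values mean less growth of the strain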
Settings: S. cerevisiae deletion strains, growth OD

Measured: normalized growth

CC(CCC(=O)O)[C@H]1CCC2C3C[C@H](O)[C@@H]4C[C@H](O)CC[C@]4(C)C3CC[C@@]21C (stereo partly specified)
inactive: locus YAL021C, strain ccr4, active compounds read low 0.977 | locus YAL026C, strain drs2, active compounds read low 1.01 | locus YAL030W, strain snc1, active compounds read low 0.984 | locus YBL061C, strain skt5, active compounds read low 0.989 | locus YBR009C, strain hhf1, active compounds read low 0.97 | locus YBR021W, strain FUR4, active compounds read low 1.01 | locus YBR023C, strain chs3, active compounds read low 0.982 | locus YBR171W, strain sec66, active compounds read low 0.996 | locus YBR229C, strain ROT2, active compounds read low 1.02 | locus YBR231C, strain swc5, active compounds read low 1.01 | locus YBR279W, strain paf1, active compounds read low 1 | locus YCL011C, strain gbp2, active compounds read low 0.97 | locus YCL016C, strain dcc1, active compounds read low 0.96 | locus YCL029C, strain bik1, active compounds read low 1.04 | locus YCL069W, strain vba3, active compounds read low 0.985 | locus YCR088W, strain abp1, active compounds read low 0.993 | locus YDL005C, strain med2, active compounds read low 0.973 | locus YDL035C, strain GPR1, active compounds read low 1.04 | locus YDL040C, strain nat1, active compounds read low 0.986 | locus YDL074C, strain BRE1, active compounds read low 1.04 | locus YDL101C, strain DUN1, active compounds read low 1.02 | locus YDL185W, strain tfp1, active compounds read low 1.03 | locus YDL192W, strain arf1, active compounds read low 1.04 | locus YDR001C, strain nth1, active compounds read low 0.976 | locus YDR069C, strain doa4, active compounds read low 0.983 | locus YDR101C, strain arx1, active compounds read low 1.04 | locus YDR137W, strain rgp1, active compounds read low 0.957 | locus YDR159W, strain sac3, active compounds read low 1.05 | locus YDR162C, strain NBP2, active compounds read low 1.01 | locus YDR195W, strain ref2 0.957 | locus YDR297W, strain sur2, active compounds read low 0.988 | locus YDR318W, strain mcm21, active compounds read low 1.02 | locus YDR334W, strain swr1, active compounds read low 0.99 | locus YDR335W, strain msn5, active compounds read low 0.979 | locus YDR388W, active compounds read low 1.02 | locus YDR392W, strain spt3, active compounds read low 0.88 | locus YDR502C, strain sam2, active compounds read low 1.04 | locus YEL003W, strain gim4, active compounds read low 1.01 | locus YEL037C, strain rad23, active compounds read low 0.985 | locus YEL061C, strain CIN8 (second series), active compounds read low 0.987 | locus YEL061C, strain CIN8, active compounds read low 1.02 | locus YER015W, strain faa2, active compounds read low 0.987 | locus YER016W, strain bim1, active compounds read low 0.981 | locus YER110C, active compounds read low 1.03 | locus YER111C, strain swi4, active compounds read low 0.974 | locus YER155C, strain BEM2 (second series), active compounds read low 1 | locus YER155C, strain BEM2, active compounds read low 1.02 | locus YER167W, strain BCK2, active compounds read low 1.04 | locus YFR010W, strain ubp6, active compounds read low 1.01 | locus YGL078C, strain dbp3, active compounds read low 1.02 | locus YGL086W, strain mad1, active compounds read low 1.04 | locus YGL167C, strain pmr1, active compounds read low 0.957 | locus YGL173C, strain kem1, active compounds read low 1 | locus YGL227W, strain vid30, active compounds read low 0.994 | locus YGL240W, strain doc1, active compounds read low 1.02 | locus YGL248W, strain PDE1, active compounds read low 1.02 | locus YGL253W, strain hxk2, active compounds read low 1.02 | locus YGR135W, strain pre9, active compounds read low 1.05 | locus YGR252W, strain gcn5, active compounds read low 1 | locus YHR013C, strain ard1, active compounds read low 0.935 | locus YHR027C, strain rpn1, active compounds read low 0.965 | locus YHR030C, strain SLT2, active compounds read low 1.02 and 1.06 | locus YHR079C, strain IRE1 (second series), active compounds read low 1.02 | locus YHR079C, strain IRE1, active compounds read low 1.04 | locus YHR094C, strain hxt1, active compounds read low 1.02 | locus YHR129C, strain ARP1, active compounds read low 1.03 | locus YHR142W, strain chs7, active compounds read low 0.958 | locus YHR200W, strain rpn10, active compounds read low 1.03 | locus YIL066C, strain RNR3, active compounds read low 1 | locus YIL073C, strain SPO22, active compounds read low 1.1 | locus YIL125W, strain kgd1, active compounds read low 1.03 | locus YIR030C, strain dcg1, active compounds read low 1.02 | locus YJL092W, strain hpr5, active compounds read low 0.99 | locus YJL095W, strain BCK1 (second series), active compounds read low 0.99 | locus YJL095W, strain BCK1, active compounds read low 1.08 and 1.04 | locus YJL115W, strain asf1, active compounds read low 0.977 | locus YJL129C, strain trk1, active compounds read low 0.979 | locus YJL134W, strain LCB3, active compounds read low 1.03 | locus YJL154C, strain vps35, active compounds read low 0.987 | locus YJL164C, strain tpk1, active compounds read low 0.95 | locus YJL166W, strain qcr8, active compounds read low 1 | locus YJL168C, strain set2, active compounds read low 1.03 | locus YJL187C, strain SWE1 (second series), active compounds read low 1.06 | locus YJL187C, strain SWE1, active compounds read low 0.993 | locus YJR043C, strain POL32, active compounds read low 1.04 | locus YJR066W, strain TOR1, active compounds read low 1 | locus YKL009W, strain mrt4, active compounds read low 0.994 | locus YKL068W, active compounds read low 1.01 | locus YKL085W, strain MDH1 (second series), active compounds read low 1.02 | locus YKL085W, strain MDH1, active compounds read low 1.02 | locus YKL160W, strain elf1, active compounds read low 0.948 | locus YKL190W, strain CNB1, active compounds read low 1.07 | locus YKR001C, strain vps1, active compounds read low 1.06 | locus YKR026C, strain gcn3, active compounds read low 0.996 | locus YKR091W, strain srl3, active compounds read low 0.973 | locus YLL001W, strain dnm1, active compounds read low 0.932 | locus YLL026W, active compounds read low 0.986 | locus YLL041C, strain sdh2, active compounds read low 0.984 | locus YLR027C, strain aat2, active compounds read low 1 | locus YLR039C, strain RIC1, active compounds read low 1.08 | locus YLR058C, strain SHM2, active compounds read low 1.02 | locus YLR102C, strain apc9, active compounds read low 1.03 | locus YLR113W, strain HOG1, active compounds read low 1.02 | locus YLR221C, strain rsa3, active compounds read low 1.03 | locus YLR258W, strain gsy2, active compounds read low 0.962 | locus YLR262C, strain YPT6 (second series), active compounds read low 0.984 | locus YLR262C, strain YPT6, active compounds read low 1.17 | locus YLR268W, strain sec22, active compounds read low 1.06 | locus YLR320W, strain mms22, active compounds read low 1.02 | locus YLR330W, strain CHS5, active compounds read low 1.06 | locus YLR342W, strain FKS1 (second series), active compounds read low 1.04 | locus YLR342W, strain FKS1, active compounds read low 0.989 | locus YLR357W, strain rsc2, active compounds read low 1 | locus YLR370C, strain arc18, active compounds read low 0.981 | locus YLR371W, strain rom2, active compounds read low 1.03 | locus YLR384C, strain iki3, active compounds read low 0.964 | locus YLR418C, strain cdc73, active compounds read low 1.05 | locus YML016C, strain PPZ1, active compounds read low 1.02 | locus YML032C, strain rad52, active compounds read low 1.01 | locus YML120C, strain ndi1, active compounds read low 0.96 | locus YML124C, strain tub3, active compounds read low 1.02 | locus YMR058W, strain fet3, active compounds read low 0.997 | locus YMR078C, strain ctf18, active compounds read low 1.03 | locus YMR125W, strain sto1, active compounds read low 0.978 | locus YMR129W, active compounds read low 1.02 | locus YMR205C, strain PFK2, active compounds read low 0.993 | locus YMR223W, strain ubp8, active compounds read low 1.03 | locus YMR231W, strain pep5, active compounds read low 0.993 | locus YMR263W, strain SAP30, active compounds read low 1.04 | locus YMR307W, strain GAS1, active compounds read low 1.1 | locus YNL067W, strain RPL9B, active compounds read low 1.09 | locus YNL071W, strain lat1, active compounds read low 0.991 | locus YNL183C, strain NPR1, active compounds read low 0.999 | locus YNL209W, strain ssb2, active compounds read low 0.978 | locus YNL233W, strain BNI4, active compounds read low 1.08 | locus YNL248C, strain rpa49, active compounds read low 1.03 | locus YNL250W, strain rad50, active compounds read low 1.03 | locus YNL271C, strain bni1, active compounds read low 1.02 | locus YNL298W, strain CLA4, active compounds read low 1 | locus YNL307C, strain MCK1, active compounds read low 1.03 | locus YNL322C, strain KRE1 (second series), active compounds read low 0.982 | locus YNR049C, strain mso1, active compounds read low 0.989 | locus YNR052C, strain pop2, active compounds read low 1.02 | locus YOL012C, strain htz1 0.914 | locus YOL147C, strain pex11, active compounds read low 1.03 | locus YOR001W, strain rrp6, active compounds read low 1.02 | locus YOR061W, strain CKA2, active compounds read low 1.02 | locus YOR069W, strain VPS5, active compounds read low 1.02 | locus YOR070C, strain gyp1, active compounds read low 1.01 | locus YOR080W, strain dia2, active compounds read low 0.995 | locus YOR083W, strain WHI5, active compounds read low 0.948 | locus YOR106W, strain vam3, active compounds read low 0.909 | locus YOR136W, strain idh2, active compounds read low 1.04 | locus YOR144C, strain elg1, active compounds read low 1.02 | locus YOR184W, strain ser1, active compounds read low 1.04 | locus YOR231W, strain MKK1, active compounds read low 1.07 | locus YOR265W, strain rbl2, active compounds read low 0.983 | locus YOR270C, strain vph1, active compounds read low 0.982 | locus YOR290C, strain snf2, active compounds read low 0.927 | locus YOR316C, strain cot1, active compounds read low 1.02 | locus YPL051W, strain arl3, active compounds read low 0.954 | locus YPL055C, strain LGE1, active compounds read low 1.06 | locus YPL078C, strain atp4, active compounds read low 0.936 | locus YPL106C, strain sse1, active compounds read low 0.978 | locus YPL240C, strain hsp82, active compounds read low 0.991 | locus YPL256C, strain CLN2, active compounds read low 1.04 | locus YPR119W, strain clb2, active compounds read low 1.02 | locus YPR141C, strain kar3, active compounds read low 1.03 | locus YPR163C, strain tif3, active compounds read low 1.03 | locus YPR167C, strain met16, active compounds read low 1.02 | strain wtn01, active compounds read low 1.05
